Screens deposited in PubChem BioAssay by National Center for Advancing Translational Sciences (NCATS).
Rows were chosen to be rich in hits. Some 10% of all compounds tested hit in one or more screens of this group.
SW480 rerep – DNA re-replication induction in SW480 cells; SW480 DNA re-replication, Hoechst DNA content imaging, 48 h; Potency, µM (top dose mostly 46.1 µM), inactives show at the top dose re-replication activation, actives largely listed as activators; 340,000 compounds, 1.8% hits; note: % of control where 0% means no effect; nearly all actives have a fitted effect of over 55% in size
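DNA re-replication was detected as more nuclei of elevated Hoechst intensity after 48 hr exposure to compound (23 nL pinned per well of 250 cells).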
MCF10A rereplic – induces DNA re-replication in MCF 10a normal breast cells; Potency, µM (titrated, usually from 46.1 µM), for inactives: at the highest dose activity, positive = re-replication, usual class: activators; MCF 10A DNA re-replication, Hoechst nuclear intensity, 48 h; 350,000 compounds, 2.9% hits; note: % of control where 0% means no effect; nearly all actives have a fitted effect of over 50% in size
RORg inh – ROR gamma (mouse) transcription inhibition; Potency, µM (doses to about 53.6 µM), for the others: top-dose activity change, negative = inhibition, hits mostly inhibitors; 310,000 compounds, 5.4% hits; P51450; Drosophila S2 Gal4-RORgamma UAS-luciferase reporter, 20 h; note: % is set by controls: 0 for no effect and ±100 for the full control effect; nearly all actives have a fitted effect of over 60% in size
Target sequence (P51450 whole entry, looked up, the tested form may be a part): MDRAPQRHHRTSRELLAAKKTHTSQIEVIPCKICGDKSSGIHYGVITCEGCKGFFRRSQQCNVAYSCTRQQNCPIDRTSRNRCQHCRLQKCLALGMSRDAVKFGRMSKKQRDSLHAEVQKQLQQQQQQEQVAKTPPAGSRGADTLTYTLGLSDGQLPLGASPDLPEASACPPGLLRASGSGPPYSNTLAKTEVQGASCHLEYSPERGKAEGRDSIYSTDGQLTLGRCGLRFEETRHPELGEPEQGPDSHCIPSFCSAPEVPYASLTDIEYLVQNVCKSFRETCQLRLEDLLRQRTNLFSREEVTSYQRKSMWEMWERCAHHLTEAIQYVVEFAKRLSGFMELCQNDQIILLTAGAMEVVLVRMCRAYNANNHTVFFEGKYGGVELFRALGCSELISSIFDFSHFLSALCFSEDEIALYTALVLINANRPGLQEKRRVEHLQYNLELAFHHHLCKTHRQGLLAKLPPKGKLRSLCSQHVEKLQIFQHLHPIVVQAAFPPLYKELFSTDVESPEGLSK
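Read-out: Photinus luciferase luminescence; inhibitors lower reporter signal. Insect Schneider cells with Gal4-ROR gamma fusion under metallothionein promoter, UAS reporter; 700 uM final copper sulfate induction, 20 hr, ambient temperature.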
ELG1 DNA repair – blocks ELG1-dependent DNA repair in HEK293T cells | Potency, µM (highest dose often 46.1 µM), for the others: top-dose activity change, negative = inhibition, usual class: inhibitors | HEK293T ELG1-luciferase reporter, luminescence, 16 h; DNA damage induced by 5-fluorouridine | AID 504467 | 330,000 compounds, 2.3% hits; note: % is set by controls: 0 for no effect and ±100 for the full control effect; nearly all actives have a fitted effect of over 55% in size
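DMSO vehicle served as the neutral condition. Each well held 2,000 cells given 5-fluorouridine plus compound; after 16 hr at 37 °C/5% CO2, ONE-Glo was added and luciferase measured 30 min later.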
VP16 counter – counter-screen for ROR gamma inhibitors: Gal4-VP16 reporter. Potency, µM (titrated, usually from 53.6 µM), without a hit: at the highest dose activity, negative = inhibition, usual class: inhibitors. 310,000 compounds, 3.5% hits. AID 2546. Drosophila S2 Gal4-VP16 UAS-luciferase, luminescence, 20 h;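 note: Gal4-VP16 expression switched on by copper sulfate through the metallothionein promoter; % is set by controls: 0 for no effect and ±100 for the full control effect; nearly all actives have a fitted effect of over 50% in size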
The depositor's hits bear a star; ? = inconclusive; / = no result given; [ ] = another dose, or the depositor's remark. Calls come from the whole dose curve; as a rule, active = well fitted curve in the direction sought with a large enough effect; inconclusive = small, poorly fitted or top-dose-only effect, or another doubt; inactive = no such curve, though single readings can be large; an effect the other way counts as inactive or inconclusive. Potency is the fitted concentration of half-maximal effect.

SMILES	SW480 rerep	MCF10A rereplic	RORg inh	ELG1 DNA repair	VP16 counter
C/C(=N/NC(=O)c1cnccn1)c1ccncc1	-1.5%	-0.5%	1.7%	?	6.0%
C[C@@H]1CCC2[C@@H](C)[C@@H](O)O[C@@H]3O[C@@]4(C)CC[C@@H]1[C@@]23OO4 (stereo partly specified)	?	25.6%	-7.5%	/	-24.5%
CC(C)NC(=O)CC(c1ccccc1)c1cc(Br)ccc1O (stereo unspecified)	?	-1.7%	19.6%	-20.1%	-9.3%
O=C(N/N=C\c1ccc(COc2ccc([N+](=O)[O-])cc2)o1)c1ccc(Cl)cc1	-2.9%	26.5%	12.6µM*	-21.6%	?
Cc1cc(C)cc(Nc2c3c(nc4ncnn24)CCC3)c1	?	?	?	-3.7%	12.6µM*
COC(=O)c1ccc(NC(=O)c2ccccc2-c2ccccc2C(=O)O)cc1	-45.0%	7.5%	0.2%	20.9%	2.2%
O=c1ccc(-c2ccccc2)no1	-5.6%	-1.5%	18.2%	-0.3%	2.6%
O=C(Nc1ccc(Cl)c(Cl)c1)Nc1nnc(CSc2ccccc2)s1	?	?	?	?	-25.9%
c1ccc2nc(-c3nc4ccccc4o3)ccc2c1	1.3%	-14.5%	-3.1%	?	10µM*
O=C(COC(=O)c1ccccc1C(=O)c1ccc(Cl)c([N+](=O)[O-])c1)NC1CCCCCC1	3.66µM*	2.59µM*	4.47µM*	?	?
CCOC(=O)c1cnc(SC2CC(=O)N(c3cccc(OC)c3)C2=O)nc1N (stereo unspecified)	?	-2.5%	-13.7%	4.1%	?
Cc1ccc(NS(=O)(=O)c2cc(NC(=O)c3ccc4c(c3)NC(=O)CS4)ccc2C)c(C)c1	-1.4%	?	9.8%	18.3µM*	-7.2%
COC(=O)/C=C1\N/C(=N\c2nc(C)cc(C)n2)N(c2ccc(C)c(C)c2)C1=O	11.3%	17.5%	11.2µM*	-6.5%	?
O=C(N/N=C/c1cccnc1)c1cc(-c2ccc(Br)cc2)nc2ccccc12	20.6µM*	?	-18.5%	13µM*	-23.5%
CCCNC(=O)Cn1cnc2sc(C(=O)N3CCN(Cc4ccc5c(c4)OCO5)CC3)c(C)c2c1=O	-4.5%	-3.2%	-4.4%	?	-9.3%
COc1ccc(Cl)cc1-c1n[nH]c(=S)n1C1CCCCC1	1.5%	4.9%	3.98µM*	-5.5%	7.94µM*
O=C(CNC(c1ccccc1)c1ccccc1)Nc1cc([N+](=O)[O-])ccc1Cl	1.5%	16.7%	?	-12.1%	-17.3%
CCn1c(NC(=O)c2ccc(F)cc2)c2ccccc2nc1=O	-10.7%	22.8%	-28.0%	?	-14.2%
CCOC(=O)Cc1nnc(NC(=O)CSc2nnc3c(n2)[nH]c2ccccc23)s1	-21.6%	-10.7%	40.8%	-22.0%	?
O=C(NCC1(c2ccccc2)CCCC1)C(=O)NCC1(c2ccccc2)CCCC1	-7.5%	15.7%	4.5%	1.6%	5.2%
CNC[C@@H](C)NC[C@@H](Cc1ccccc1)NCCc1ccccc1	0.366µM*	-35.0%	-37.2%	6.5%	1.4%
CC1=CC(C)(C)Nc2ccc(OC(=O)CN3C(=O)c4cccc5cccc(c45)C3=O)cc21	?	14.6µM*	-37.7%	-0.7%	-20.4%
C#CCOCCOCCOCCNc1nc(N2CCN(C(=O)CCCCCCCCCCNC(=O)[C@@H]([C@H](C)O)n3cc(C)nn3)CC2)nc(N2CCN(C(=O)CCCCCCCCCCNC(=O)[C@@H]([C@H](C)O)n3cc(C)nn3)CC2)n1	2.2%	13µM*	/	?	/
COc1ccc(C(=O)Nc2ccc(S(=O)(=O)N3CCOCC3)cc2)cc1[N+](=O)[O-]	-14.4%	4.61µM*	35.8%	-11.5%	3.9%
CC(C)(C)OC(=O)N(CCc1ccccc1)Cc1ccccc1OCc1cccc(NC(=O)C2CCC2)c1	-3.8%	-3.7%	/	/	/
SMILES	SW480 rerep	MCF10A rereplic	RORg inh	ELG1 DNA repair	VP16 counter
CC(C)Cn1nc(NC(=O)C(C)(C)C)c2cc3ccccc3nc21	?	23.1µM*	2.0%	-0.5%	-4.9%
CCN1C(=O)N[C@@H](c2cccc(C(F)(F)F)c2)[C@@H](C(=O)OC)[C@H]1C	-4.6%	13.4%	/	/	/
Cc1nc(Cc2nnc(SCC(=O)N3CC(=O)Nc4ccccc43)o2)cs1	0.1%	-0.4%	/	-9.6%	/
C[C@@H](C(=O)N1CCN(C(=O)OC(C)(C)C)CC1)n1cc(CCCN=C(NC(=O)OC(C)(C)C)NC(=O)OC(C)(C)C)nn1	12.7%	-41.8%	17.3%	3.6%	-7.3%
Fc1ccc(CSc2nnc3ccccn23)c(Cl)c1	?	-2.8%	?	?	-4.4%
COc1ccccc1CC(=O)NC1CCCc2ccccc21 (stereo unspecified)	2.5%	-0.7%	-10.3%	-4.1%	2.5%
O=C(CSc1ncnc2nc[nH]c12)N1CCN(c2ccc(Cl)cc2)CC1	-6.9%	8.9%	?	18.4µM*	-15.2%
c1ccc(CN2CCN(CCOCCOc3cccc4ccccc34)CC2)cc1	4.0%	?	-7.6%	18.3µM*	-13.6%
Cc1ccc2nc(NC(=O)CN(C)S(=O)(=O)c3cccc4nsnc34)sc2c1	2.31µM*	?	-5.5%	2.0%	-5.8%
CC1CCN(C(=O)c2[nH]cnc2C(=O)N[C@@H](CCCCNC(=O)OC(C)(C)C)C(=O)OC(C)(C)C)CC1	-5.3%	?	-44.9%	?	-20.4%
COc1ccc(Nc2nc(-c3ccccc3F)nc3ccccc23)cc1OC	3.9%	-8.5%	-18.6%	23.1µM*	-11.9%
O=C(O)c1ccc(S(=O)(=O)NC2CCCc3ccccc32)cc1 (stereo unspecified)	-4.6%	1.2%	20.1%	12.5%	-9.4%
CCOCCCn1c(=N)c(C(N)=S)cc2c(=O)n3cccc(C)c3nc21	?	?	-105.4%	?	14.1µM*
COc1ccc(-c2noc(CN3CCN(C(=O)c4cccs4)CC3)n2)c(OC)c1OC	-15.3%	-0.4%	-15.0%	?	1.6%
CCCn1c(N)c(C(=O)CN(C)CC(=O)Nc2cc(C)ccc2C)c(=O)[nH]c1=O	3.6%	0.0%	/	?	/
CCN(CC)C(=O)c1[nH]cnc1C(=O)Nc1ccc(Cl)cc1	-5.2%	11.4%	/	-0.8%	/
Cc1ccc(C(NC(=O)C(C)C)c2cc([N+](=O)[O-])c3cccnc3c2O)cc1 (stereo unspecified)	20.0%	15.0%	2.24µM*	?	?
Cc1ccc(Sc2ccc(C(=O)N3CCOCC3)cc2[N+](=O)[O-])cc1	0.3%	1.1%	-1.6%	?	-1.9%
COc1cccc(N/C=C/C(=O)c2ccc(C)cc2)c1	1.8%	-1.9%	?	?	?
CCN=C(Nc1ccc2c(c1)OCO2)SC1CC(=O)N(c2ccc(OC)cc2)C1=O (stereo unspecified)	9.7%	20.1%	29.8%	16.4µM*	-7.0%
O=C(NCCCCCCNC(=O)OCc1ccccc1)OCc1ccccc1	0.7%	-0.7%	/	/	/
COc1ccccc1N1C(C)=CC(=C(C#N)c2nc3ccccc3s2)C=C1C	18.4µM*	?	7.08µM*	?	?
COc1ccc(CNC(=S)Nc2ccc(OC)cc2)cc1	1.8%	5.9%	10µM*	-2.4%	?
Cc1ccccc1Nc1nc(-c2sc(NC(=O)c3ccco3)nc2C)cs1	-25.5%	-0.9%	?	?	-1.9%
O=C(COc1ccccc1C(=O)NCc1ccccn1)Nc1ccc(Br)cc1	-2.7%	26.8%	16.1%	16.4µM*	-3.9%
COc1ccc(CCN(C)C(=O)c2ccc(S(=O)(=O)Nc3ccccc3C)cc2)cc1OC	1.1%	16.9%	-6.4%	-13.2%	5.8%
CC(NC(=O)CN(C)Cc1cccc(Cl)c1)c1ccccc1 (stereo unspecified)	-11.6%	3.7%	5.6%	11.3%	14.3%
